Source: PubChem BioAssay
The list is not random: actives were taken first. Their share in the collection is about 5.7%.
A549 viability: A549 cytotoxicity, counter-screen for Nrf2 inhibitors | 390,000 compounds, 0.16% hits | Potency, µM (top dose mostly 46 µM), usual class: inhibitors | A549 ARE-Fluc cells, CellTiter-Fluor viability, 18-24 h | AID 504648
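Cytotoxicity counterscreen: CellTiter-Fluor fluorescence was measured in A549 ARE_Fluc cells after 18-24 h of compound exposure in a concentration series. The subsequent BugLite luminescent read reports ARE-luciferase activity.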
PI4K2A inh: PI4K2A (human) kinase inhibition. purified PI4K2A, ADP-Glo luminescence, 1 h; active compounds read low. AID 1346378. 420,000 compounds, 0.13% hits. Q9BTU6. activity change, negative = inhibition, % at 76.9 µM; in the data active = activity change below about -50%; inconclusive = mostly about -30% to -49%
Target sequence (Q9BTU6 whole entry, looked up): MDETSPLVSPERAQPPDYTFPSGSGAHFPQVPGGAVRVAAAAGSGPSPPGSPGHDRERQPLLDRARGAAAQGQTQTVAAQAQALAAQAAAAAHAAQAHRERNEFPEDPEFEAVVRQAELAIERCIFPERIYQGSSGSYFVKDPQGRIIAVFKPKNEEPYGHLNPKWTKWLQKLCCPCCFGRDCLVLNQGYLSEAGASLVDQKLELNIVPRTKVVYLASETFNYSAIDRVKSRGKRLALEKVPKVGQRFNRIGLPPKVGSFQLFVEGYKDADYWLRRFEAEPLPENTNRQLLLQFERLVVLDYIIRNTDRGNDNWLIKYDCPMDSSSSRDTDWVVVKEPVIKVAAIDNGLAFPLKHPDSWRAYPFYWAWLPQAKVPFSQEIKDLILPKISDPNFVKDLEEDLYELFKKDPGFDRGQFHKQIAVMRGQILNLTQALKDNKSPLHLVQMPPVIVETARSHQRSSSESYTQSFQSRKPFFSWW
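Compounds are screened against recombinant PI4K2A using PI as substrate and ATP, the latter dispensed at 300 microM. Reactions run one hour at ambient temperature before ADP-Glo detection; full inhibition defined by wells lacking enzyme.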
KB-V1 MDR tox: kills drug-selected multidrug resistant KB-V1 cells. KB-V1 MDR cells viability, CellTiter-Glo, 72 h. Potency, µM (series often up to 46.1 µM), usual class: cytotoxic. 400,000 compounds, 3.4% hits. AID 1347076; note: nearly all actives have a fitted effect of over 60% in size
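Readout: CellTiter-Glo luminescence, 10 min after addition. Cells: KB-V1 MDR subline, 72 h at 37 degrees C with compound. Analysis: corrected, normalized data fitted to concentration-effect curves.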
KB-3-1 cytotox: kills parental KB-3-1 adenocarcinoma cells. KB-3-1 viability, CellTiter-Glo ATP luminescence, 72 h. 400,000 compounds, 1.4% hits. AID 1347075. Potency, µM (doses to about 46.1 µM), actives largely listed as cytotoxic; note: nearly all actives have a fitted effect of over 60% in size
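KB-3-1 cells, DMEM (no phenol red) + 10% FBS; compound by pin transfer, 72 h, 37 °C. Readout: CellTiter-Glo luminescence after 10 min. Data normalized, curve-fitted.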
Giardia killer: Giardia lamblia killing; Giardia lamblia trophozoite viability; activity change, % at 7.66 µM, hits read low; 340,000 compounds, 0.15% hits; AID 540267; in the data active = activity change below about -80%; inconclusive = between about -30% and that limit;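 note: parasites exposed to compound for two days anaerobically before the ATP read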
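Media and compound were dispensed first, then trophozoites at 100 cells/well; plates sat 48 hrs at 37 deg C without oxygen before ATP luminescence reagent was added and read after 15-30 min at room temperature.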
Nrf2 inh: Nrf2 pathway inhibition; A549 ARE-Fluc reporter, luciferase luminescence, 18-24 h; Potency, µM (top dose mostly 46 µM), hits mostly inhibitors; 360,000 compounds, 2.1% hits; AID 504444; note: nearly all actives have a fitted effect of over 60% in size
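Quantitative HTS in A549 cells stably bearing an antioxidant response element-firefly luciferase construct. Inhibition of Nrf2-driven transcription was scored by luminescence after 18-24 h of compound exposure at 37 °C.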
Numbers stand for hits; – = inactive; ? = inconclusive; · = no result shown; ! = repeats disagree; [ ] = another dose, or the depositor's remark. Unless noted, calls come from the whole dose curve; as a rule, active = well fitted curve in the direction sought with a large enough effect; inconclusive = small, poorly fitted or top-dose-only effect, or another doubt; inactive = no such curve, though single readings can be large; an effect the other way counts as inactive or inconclusive.

SMILES	A549 viability	PI4K2A inh	KB-V1 MDR tox	KB-3-1 cytotox	Giardia killer	Nrf2 inh
C=CCn1c2ccccc2c2nnc(SCCCn3c(=O)[nH]c4ccccc43)nc21	–	–	?	?	–	13µM
CC1CC(C)(C)CC2(C1)NC(=O)N(CC(=O)N1CCN(S(=O)(=O)c3cccs3)CC1)C2=O (stereo not drawn)	–	–	–	–	–	–
Cc1c(O)c2c(c(C(=O)/C=C/c3ccccc3)c1O)OC(C)(C)C=C2	·	·	–	–	·	·
CCN(CC)S(=O)(=O)c1ccc(C(O)=C(C#N)c2nc3ccccc3n2C)cc1	–	–	–	?	–	23µM
O=C1C=C(Nc2cccnc2)c2ccccc2C1=O	?	?	?	8.2µM	–	?
CN1CCN(c2ccc(Nc3ccnc4cc(Cl)ccc34)cc2)CC1	6.5µM	–	?	?	–	?
O=[N+]([O-])c1c(Nc2cccc(O)c2)cc(Cl)c2nonc12	?	–	?	18µM	–	?
Cc1ccc(CNCC(O)(c2ccccc2)c2ccc(F)cc2)cc1 (stereo not drawn)	–	–	18.4µM	–	–	–
O=C1NNC(=O)C1c1ccccc1	–	–	–	–	–	–
CCOC(=O)[C@@]12CCCC=C1N(CCc1ccc(Cl)cc1)C(=O)[C@H]2CC(=O)NCc1cccs1	·	–	·	·	·	·
Cc1ccc(/C=N/NC(=O)CN(Cc2ccccc2)S(=O)(=O)c2ccc3c(c2)OCCO3)cc1	–	–	5.8µM	–	–	?
COc1cccc(-c2csc(N3CCN(C(=S)Nc4ccccc4Cl)CC3)n2)c1	–	–	–	–	–	?
Cc1nn(-c2ccc(F)cc2)c(-n2cccc2)c1C(=O)NCCCN1CCN(c2cccc(Cl)c2)CC1	–	–	10µM	?	·	?
COc1ccc(C(=O)CSc2nnc(-c3n[nH]c4c3CCC4)n2N)cc1OC	·	–	·	·	·	·
O=C(NNc1c2ccccc2nc2ccccc12)c1ccc(Cl)cc1	–	–	–	?	–	?
COC(=O)[C@]12C[C@H](CC(=O)NCC3CCCCC3)C(=O)N(Cc3ccc4c(c3)OCO4)C1=C[C@H](C(C)C)O[C@@H]2C1CC1	·	–	·	·	·	·
O=C(NCCC1=CCCCC1)C1CCN(S(=O)(=O)N2CCCC2)CC1	–	–	–	–	–	–
Cc1ccc(NC(=O)c2c(C)oc3ccc(O)c(CN4CCCCCC4)c23)cc1	–	–	·	·	·	–
Cc1nc(-c2ccc(NC(=O)c3ccco3)cc2)cs1	–	?	–	?	-98	7.3µM
CCC(=O)Nc1ccc(N2CCCCC2)c(C(=O)Nc2ccc(OC)cc2)c1	–	–	?	–	–	18.4µM
Cc1ccc2nsnc2c1NC(=O)c1ccc(-c2cc(Cl)ccc2Cl)o1	9.2µM	–	?	?	–	13µM
COc1ccc(N2CCN(C(=O)C3CCCN(S(=O)(=O)c4ccc5c(c4)oc(=O)n5C)C3)CC2)cc1 (stereo not drawn)	–	–	–	–	–	–
Cc1cc(C)nc(Sc2nc(Nc3ccccc3)nc(Sc3nc(C)cc(C)n3)n2)n1	–	–	?	21µM	–	–
O=C(N/N=C/c1ccc(N2CCOCC2)c([N+](=O)[O-])c1)c1ccc(F)cc1	–	–	–	–	–	–
COc1ccc(S(=O)(=O)Nc2cc(C(=O)NC3CCCCCC3)ccc2N2CCOCC2)cc1	–[1.84 µM]	–	–	–	–	18µM
SMILES	A549 viability	PI4K2A inh	KB-V1 MDR tox	KB-3-1 cytotox	Giardia killer	Nrf2 inh
CC(CNC(=O)Cn1ccc2cc(S(=O)(=O)N3CCCCCC3)ccc21)c1ccccc1 (stereo not drawn)	–	–	–	?	·	20.6µM
Cc1ccc(S(=O)(=O)N2CCCC2C(=O)N2CCc3ccccc3C2)cc1 (stereo not drawn)	·	–	·	·	·	·
Cc1ccc(C)c(OCCn2cc(/C=C(\C#N)C(=O)NCc3ccco3)c3ccccc32)c1	–	–	–	–	–	–
CCc1cccc(NC(=O)c2ccc(Cn3nc(C)cc3C)o2)c1	–	–	14.6µM	–	–	–
Cc1cc(C)cc(-n2c3ccc(NC(=O)Cc4cccc5ccccc45)cc3c(=O)n2C)c1	·	–	?	5.2µM	·	·
C=C1CCN(C(Cc2ccccc2)C(=O)NC2CCN(Cc3ccccc3)CC2)S(=O)(=O)c2ccccc21 (stereo not drawn)	–	·	·	·	–	–
CCCN1CNc2c(c(=O)[nH]c(=S)n2CCc2cccc(C)c2)C1	–	·	·	·	–	–
CN1CCN(C(=O)c2ccc(Cl)cc2)CC1	–	–	–	–	–	–
COc1ccc(/C=C/c2ccc3ccccc3[n+]2C)c(OC)c1OC	·	·	–	?	·	·
CCOC(=O)/C=C/c1cc(F)c(S(=O)(=O)N2CCN(S(=O)(=O)c3ccc4c(c3)OCCO4)CC2)cc1F	–	·	·	·	·	–
Cc1ccccc1OCCn1cc(C(=O)c2ccco2)c2ccccc21	–	–	–	–	·	?
Cc1cc(Cl)ccc1NS(=O)(=O)c1ccc2c(c1)CC(C)N2C(=O)C1CCC1 (stereo not drawn)	–	–	–	?	·	21µM
Cn1c(/C(C#N)=C/c2ccccc2Br)nc2ccccc21	?	–	·	·	·	?
O=C(Cn1cnc2c(nnn2-c2cccc(Cl)c2)c1=O)N1CCCC1	–	–	13µM	–	–	–
CCCC(=O)NC1CCc2cc(OC)c(OC)c(OC)c2-c2ccc(OC)c(=O)cc21 (stereo not drawn)	?	–	2.9µM	0.13µM	–	?
Cc1onc(-c2ccccc2)c1C(=O)Nc1ccccc1N1CCOCC1	–	–	13µM	–	–	–
Cc1nn(-c2ccccc2)cc1/C=N/NC(N)=S	–	–	16µM	?	–	–
O=C(NN=C/C=C/c1ccco1)c1cc(-c2ccc(Cl)cc2)n[nH]1	·	–	·	·	·	·
COc1ccc(S(=O)(=O)N2CC=C(C(=O)Nc3ccc(NC(C)=O)cc3)CC2)cc1	–	–	–	–	–	–
O=C(CN(c1ccccc1F)S(=O)(=O)c1ccccc1)NC1CCCCCC1	–	–	4.6µM	–	–	–
Fc1ccc2c(c1)C(c1ccc(N3CCOCC3)cc1)=NNC(c1cccs1)=N2	–	–	10µM	?	–	?
Cc1ccc(NC(=O)CN(C)C(=O)C(C)N2CCN(Cc3ccccc3C)CC2)cc1 (stereo not drawn)	–	–	9.2µM	–	–	–
COc1ccc(CCNC(=O)C2CCCN(c3ncccn3)C2)cc1 (stereo not drawn)	–	–	?	–	–	–
